From the supplement of paper PMC8728848
Only a selection was taken, and the strongest signals are over-represented in it overall.

Key:
Experiment in all cases: glycan array binding signal (z-score within array); higher = stronger binding
Conditions in all cases: glycan notation: IUPAC condensed, linker removed
[1] = biological target: GlcNAc(b1-2)[GlcNAc(b1-4)]Man(a1-3)[GlcNAc(b1-4)][GlcNAc(b1-2)Man(a1-6)]Man(b1-4)GlcNAc(b1-4)GlcNAc
Outline: (§1)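 The binding signal is a Z-score computed within each array. Data were drawn from 3228 arrays in the Consortium for Functional Glycomics database, restricted to those with a known protein sequence. Scores were averaged over arrays of the same protein sequence at different concentrations or buffers, and over linkers, and negative values can be taken as non-binding.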

GlcNAc(b1-3)Fuc = biological target: GlcNAc(b1-3)Fuc
Outline: as §1

[2] = biological target: GlcNAc(b1-3)Gal(b1-3)GalNAc
Outline: as §1

[3] = biological target: GlcNAc(b1-3)Gal(b1-4)GlcNAc(b1-2)[GlcNAc(b1-3)Gal(b1-4)GlcNAc(b1-6)]Man(a1-6)[GlcNAc(b1-3)Gal(b1-4)GlcNAc(b1-2)Man(a1-3)]Man(b1-4)GlcNAc(b1-4)GlcNAc
Outline: as §1

[4] = biological target: GlcNAc(b1-3)Gal(b1-4)GlcNAc(b1-3)Gal(b1-4)GlcNAc(b1-2)Man(a1-3)[GlcNAc(b1-3)Gal(b1-4)GlcNAc(b1-3)Gal(b1-4)GlcNAc(b1-2)Man(a1-6)]Man(b1-4)GlcNAc(b1-4)GlcNAc
Outline: as §1

[5] = biological target: GlcNAc(b1-3)Gal(b1-4)GlcNAc(b1-3)Gal(b1-4)GlcNAc(b1-3)Gal(b1-4)GlcNAc(b1-2)[GlcNAc(b1-3)Gal(b1-4)GlcNAc(b1-3)Gal(b1-4)GlcNAc(b1-3)Gal(b1-4)GlcNAc(b1-6)]Man(a1-6)[GlcNAc(b1-3)Gal(b1-4)GlcNAc(b1-3)Gal(b1-4)GlcNAc(b1-3)Gal(b1-4)GlcNAc(b1-2)Man(a1-3)]Man(b1-4)GlcNAc(b1-4)[Fuc(a1-6)]GlcNAc
Outline: as §1

GlcNAc(b1-3)GalNAc = biological target: GlcNAc(b1-3)GalNAc
Outline: as §1

[6] = biological target: GlcNAc(b1-4)GlcNAc(b1-4)GlcNAc
Outline: as §1

GlcNAc(b1-6)GalNAc = biological target: GlcNAc(b1-6)GalNAc
Outline: as §1

Kdn(a2-3)Gal(b1-4)GlcNAc = biological target: Kdn(a2-3)Gal(b1-4)GlcNAc
Outline: as §1

[7] = biological target: Man(a1-2)Man(a1-2)Man(a1-3)Man
Outline: as §1

Man(a1-3)[Man(a1-6)]Man = biological target: Man(a1-3)[Man(a1-6)]Man
Outline: as §1

[8] = biological target: Man(a1-3)[Man(a1-6)]Man(b1-4)GlcNAc(b1-4)[Fuc(a1-6)]GlcNAc
Outline: as §1

[9] = biological target: Neu5Ac(a2-3)Gal(b1-3)GlcNAc(b1-2)Man(a1-3)[GlcNAc(b1-4)][Neu5Ac(a2-3)Gal(b1-3)GlcNAc(b1-2)Man(a1-6)]Man(b1-4)GlcNAc(b1-4)GlcNAc
Outline: as §1

[10] = biological target: Neu5Ac(a2-3)Gal(b1-4)GlcNAc(b1-3)Gal(b1-4)[Fuc(a1-3)]GlcNAc
Outline: as §1

[11] = biological target: Neu5Ac(a2-3)[Neu5Ac(a2-6)]GalNAc
Outline: as §1

[12] = biological target: Neu5Ac(a2-6)Gal(b1-4)GlcNAc(b1-2)Man(a1-3)[Man(a1-6)]Man(b1-4)GlcNAc(b1-4)GlcNAc
Outline: as §1

[13] = biological target: Neu5Ac(a2-6)Gal(b1-4)GlcNAc(b1-3)Gal(b1-4)GlcNAc
Outline: as §1

[14] = biological target: Neu5Ac(a2-6)Gal(b1-4)GlcNAc(b1-3)Gal(b1-4)GlcNAc(b1-3)Gal(b1-4)GlcNAc(b1-2)Man(a1-3)[Neu5Ac(a2-6)Gal(b1-4)GlcNAc(b1-3)Gal(b1-4)GlcNAc(b1-3)Gal(b1-4)GlcNAc(b1-2)Man(a1-6)]GalNAc
Outline: as §1

[15] = biological target: Neu5Ac(a2-6)Gal(b1-4)GlcNAc(b1-3)[Neu5Ac(a2-6)Gal(b1-4)GlcNAc(b1-6)]GalNAc
Outline: as §1

[16] = biological target: Neu5Ac(a2-6)GlcNAc(b1-4)GlcNAc
Outline: as §1

[17] = biological target: Neu5Ac(a2-8)Neu5Ac(a2-8)Neu5Ac(a2-3)[Gal(b1-3)GalNAc(b1-4)]Gal(b1-4)Glc
Outline: as §1

[18] = biological target: Neu5Ac(a2-8)Neu5Ac(a2-8)Neu5Ac(a2-3)[GalNAc(b1-4)]Gal(b1-4)Glc
Outline: as §1

[19] = biological target: Neu5Gc(a2-3)Gal(b1-4)GlcNAc
Outline: as §1

[20] = biological target: Neu5Gc(b2-6)Gal(b1-4)GlcNAc
Outline: as §1

B1: GS13599A-bth-520-23-520 (Bacteroides thetaiotaomicron) (protein)
chain: SEDTMDRINKDHDHTTSVASRFILADVITSTAFSNASGDINTYASSYIEYEVGVDNQLYYAEVRENEPSSSSTFNNSWNGIYSSLKNARIIIDQCGEGGRDHGNDVTRGMAEVMAAYNCALIADFFGDAPCSQAALVDEKGSPVYMTPKMDTQQEIYTQIISYLDDAIANLQKEDLADVTEQDFLYAGDADKWLKFAYGLKARYTMRLINRSSNKSADYEKVLDYVSKSFTSADDQAAFDIYDSNNINPFYGFYNSRAGFGASTSLGTKLLAYNDPRANRAFFTPIVDKKRSQVAANDPSLVPAPNGSPDQSTSKYGISAFVYAKTAPTLLMSYHELMFLKAEALCRLNRDAEDALKEAVVAGLLNAENSISIAIKELGSGLNTNSSEVITETSAGKYFDDVVKAKYAANPLQETMIQKYLAMWGASGEATETYNDFRRMKGLNENFITLTNPNNSSKFPLRYPYGNSDTAANPEVKAAYGNGDYVYSEPVWWAGGSR
glycan array binding signal (z-score) [1]: -1.27 | glycan array binding signal (z-score) (GlcNAc(b1-3)Fuc): -0.118 | glycan array binding signal (z-score) [2]: 1.12 | glycan array binding signal (z-score) [3]: 1.84 | glycan array binding signal (z-score) [4]: 1.66 | glycan array binding signal (z-score) [5]: 0.815 | glycan array binding signal (z-score) (GlcNAc(b1-3)GalNAc): -0.348 | glycan array binding signal (z-score) [6]: -0.942 | glycan array binding signal (z-score) (GlcNAc(b1-6)GalNAc): -0.798 | glycan array binding signal (z-score) (Kdn(a2-3)Gal(b1-4)GlcNAc): 0.096 | glycan array binding signal (z-score) [7]: 0.245 | glycan array binding signal (z-score) (Man(a1-3)[Man(a1-6)]Man): 0.71 | glycan array binding signal (z-score) [8]: 0.777 | glycan array binding signal (z-score) [9]: 0.566 | glycan array binding signal (z-score) [10]: -0.897 | glycan array binding signal (z-score) [11]: -0.336 | glycan array binding signal (z-score) [12]: 0.864 | glycan array binding signal (z-score) [13]: -1.27 | glycan array binding signal (z-score) [14]: 2.37 | glycan array binding signal (z-score) [15]: 0.2 | glycan array binding signal (z-score) [16]: 0.611 | glycan array binding signal (z-score) [17]: 1.71 | glycan array binding signal (z-score) [18]: -1.68 | glycan array binding signal (z-score) [19]: -0.966 | glycan array binding signal (z-score) [20]: -0.127
